Test results published in PubChem BioAssay AID431 (Sanford-Burnham Center for Chemical Genomics, 2006).
Out of some 63,000 compounds screened, about 1,100 (1.7%) were called active. This excerpt belongs to a sample that is enriched for actives. Potency and affinity values are given separately. A number with no mark means an inactive call.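 How the source made its calls: active means compounds whose percent cytotoxicity in the single-dose primary screen, scaled between solvent and toxic-drug controls, exceeds 50; inactive means the rest.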

Test: viability loss of HPDE-C7K cells – cell-based, fluorescence, HTS, primary screen (AID 431);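 further: 0% = DMSO solvent wells and 100% = doxorubicin-treated wells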
Details: HPDE-C7K KRASV12 cells, Alamar Blue viability, 48 h; at 10 µM; stronger effect = higher value

SMILES | cytotoxicity
CCn1c2ccccc2c2cc(C3C(C#N)=C(C)NC(C)=C3C#N)ccc21 | 7.6%
Cc1ccccc1-n1c(C)nnc1SCC(=O)N1CC(=O)Nc2ccccc21 | -8.9%
Cc1cccc(-n2c(C)nc3c(cnn3-c3ccc(F)cc3)c2=O)c1 | -11.2%
c1ccc(-n2nnnc2Oc2cccc3cccnc23)cc1 | -4.5%
COc1cc2[nH]c(=O)n(CCCCCC(=O)N3CCN(c4ccccc4)CC3)c(=O)c2cc1OC | 15.8%
COCCn1nnnc1CN1CCC(NC(=O)c2ccc(Br)cc2)CC1 | -2.4%
O=C(Nc1ccc(C(=O)Oc2ccccc2)c(O)c1)c1ccco1 | -1.3%
COc1ccc(C(C)=O)cc1COC(=O)c1c(C)noc1C | 18.5%
O=C(Oc1cccc(Br)c1)c1cccnc1 | -13.7%
O=S(=O)(Nc1ccc2oc(-c3ccccc3)nc2c1)c1ccccc1 | 15.5%
COc1ccccc1NC(=O)N(Cc1ccco1)Cc1cc2cc(C)cc(C)c2[nH]c1=O | 74.7% (active)
O=C1c2cccnc2C(O)N1Cc1ccc(F)cc1 (stereo not drawn) | 1.3%
CC(=O)N1CCN(c2nc(CC(C)C)c3c(c2C#N)CCC3)CC1 | 2%
CCOc1ccccc1N1CCN(c2nc3ccccc3nc2C(C#N)C(=O)OC)CC1 (stereo not drawn) | 50.6% (active)
COc1cc2nc(-c3cccs3)oc(=O)c2cc1OC | 9.6%
CN1CCN(c2nc(N3CCN(CCO)CC3)nc3ccccc23)CC1 | 8.2%
Cc1ccc(C2(C(F)(F)F)NC(=O)N3CCN=C3S2)cc1 (stereo not drawn) | 76.6% (active)
O=C(OC(C(=O)NCC1CCCO1)c1ccc(F)cc1)c1ccco1 (stereo not drawn) | -12.4%
COc1ccc(C(=O)c2c[nH]c3ccccc23)cc1 | 15.5%
Oc1ccccc1-c1nc(NCCN2CCOCC2)c2ccccc2n1 | 59.3% (active)
c1ccc2nc3c(nc2c1)sc1nc2ccccc2n13 | -4%
CCOC(=O)N1CCC(NC(=O)c2cc(C(=O)Nc3cccc(OC)c3)ccc2CO)CC1 | 1.1%
N=c1c2c(-c3ccccc3)c(-c3ccccc3)oc2ncn1CCN1CCOCC1 | 33.6%
O=S(=O)(Nc1ccc(-c2nc3ccccc3o2)cc1)c1ccccc1 | 52% (active)
COc1ccccc1C1c2c(oc3ccc(Cl)cc3c2=O)C(=O)N1c1cc(C)on1 (stereo not drawn) | -23.6%
O=C(Nc1ccc2snnc2c1)N1CCN(c2ccccc2)CC1 | -17.1%
COc1ccc(/C(O)=C2\C(=O)C(=O)N(c3cc(C)on3)C2c2ccccc2OC)cc1 (stereo not drawn) | 9.4%
Cc1ccc(Cl)cc1N1CCN(C(CC(C)C)c2nnnn2CC2CCCO2)CC1 (stereo not drawn) | 39.6%
